Test results as given in PubChem BioAssay (EPA / NIEHS).
Where a structure was tested more than once in an assay, its records may differ in their call. Activity calls are given as the source filed them. The calls were made as follows: active = hit-call score of the fitted dose curve at least 0.9, where 1 is the maximum; inactive = score below 0.9.

Legend:
[1] = read-out: Interferon-gamma inducible Protein 10 (IP10), CXCL10 (gene 3627); test: BSK_hDFCGF_IP10: BioMAP Diversity Plus: hDFCGF Assay for Interferon-gamma inducible Protein 10 (IP10) Biomarker Activity (AID 2283053); settings: primary human foreskin fibroblasts; actives raise or lower the signal
In short: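 Human foreskin fibroblast primary cells (hDFCGF system) were dosed with chemical and assayed at 24 h; IP-10 measured by ELISA. Activity fitted bidirectionally relative to DMSO negative control as baseline.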

[2] = read-out: Urokinase-type plasminogen activator receptor (uPAR), PLAUR (gene 5329); test: BSK_CASM3C_uPAR: BioMAP Diversity Plus: CASM3C Assay for Urokinase-type plasminogen activator receptor (uPAR) Biomarker Activity (AID 2283054); settings: primary human coronary artery smooth muscle cells; actives raise or lower the signal;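 also: cell-surface uPAR protein level quantified by ELISA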
[3] = read-out: Vascular cell adhesion molecule 1 (VCAM1), VCAM1 (gene 7412); test: BSK_CASM3C_VCAM1: BioMAP Diversity Plus: CASM3C Assay for Vascular cell adhesion molecule 1 (VCAM1) Biomarker Activity (AID 2283055); settings: primary human coronary artery smooth muscle cells; actives raise or lower the signal;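 also: VCAM-1 protein level quantified by ELISA on the cells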
[4] = read-out: Collagen III, COL3A1 (gene 1281); test: BSK_hDFCGF_CollagenIII: BioMAP Diversity Plus: hDFCGF Assay for Collagen III Biomarker Activity (AID 2283056); settings: primary human foreskin fibroblasts; actives raise or lower the signal
In short: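 Response relative to DMSO, fitted in both directions, reflects ELISA-measured collagen III in human primary skin fibroblasts 24 h after compound addition.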

[5] = read-out: Epidermal growth factor receptor (EGFR), EGFR (gene 1956); test: BSK_hDFCGF_EGFR: BioMAP Diversity Plus: hDFCGF Assay for Epidermal growth factor receptor (EGFR) Biomarker Activity (AID 2283057); settings: primary human foreskin fibroblasts; actives raise or lower the signal
In short: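 Primary human foreskin fibroblasts were exposed to compound for 24 h, after which cell-surface EGFR was quantified by ELISA. Activity was fitted bidirectionally against the DMSO negative control as baseline.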

[6] = read-out: Interleukin-8 (IL8), CXCL8 (gene 3576); test: BSK_hDFCGF_IL8: BioMAP Diversity Plus: hDFCGF Assay for Interleukin-8 (IL8) Biomarker Activity (AID 2283058); settings: primary human foreskin fibroblasts; actives raise or lower the signal
In short: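 Fibroblast monolayers (human foreskin, hDFCGF) received test chemical for 24 h before ELISA detection of IL-8; either increases or decreases relative to DMSO count as activity.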

[7] = BSK_hDFCGF_Proliferation: Cell Proliferation Assessment in the BioMAP Diversity Plus: hDFCGF Assay (AID 2283059); settings: primary human foreskin fibroblasts;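 also: curves fitted for both rise and fall of signal versus DMSO baseline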
In short: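 This proliferation readout used SRB total-protein staining of human foreskin fibroblasts […], normalized to DMSO with bidirectional curve fitting.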

[8] = read-out: Macrophage colony-stimulating factor (MCSF), CSF1 (gene 1435); test: BSK_hDFCGF_MCSF: BioMAP Diversity Plus: hDFCGF Assay for Macrophage colony-stimulating factor (MCSF) Biomarker Activity (AID 2283060); settings: primary human foreskin fibroblasts; actives raise or lower the signal
In short: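 fibroblasts (human foreskin, primary), 24 h post-dose; M-CSF by ELISA; bidirectional fit, DMSO = baseline.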

[9] = BSK_hDFCGF_SRB: Viability Assessment in the BioMAP Diversity Plus: hDFCGF Assay (AID 2283061); settings: primary human foreskin fibroblasts;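 also: cells exposed to compound for 24 h before the read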
In short: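 SRB-based viability read on primary human skin fibroblasts at 24 h: TCA fixation, 0.1% dye, 560 nm. Gain or loss of signal is fitted against the DMSO negative control.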

[10] = read-out: TIMP metallopeptidase inhibitor 1 (TIMP1), TIMP1 (gene 7076); test: BSK_hDFCGF_TIMP1: BioMAP Diversity Plus: hDFCGF Assay for TIMP metallopeptidase inhibitor 1 (TIMP1) Biomarker Activity (AID 2283062); settings: primary human foreskin fibroblasts; actives raise or lower the signal
In short: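 Bidirectional curve fitting against DMSO baseline yielded this endpoint, based on ELISA detection of TIMP-1 in primary human foreskin fibroblasts exposed to compound for 24 h.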

Measured: AC50

CC1(C)[C@H](C(=O)O[C@H](C#N)c2cccc(Oc3ccccc3)c2)[C@@H]1/C=C(\Cl)C(F)(F)F
active: [4] 9.08 µM | [7] 7.37 µM
inactive: [1] | [2] | [3] | [4] | [5] | [6] | [7] | [8] | [9] | [10]

Nc1ccc(N)cc1
inactive: all assays above

NC(=O)CCl
active: [4] 9.58 µM
inactive: all other assays above

Clc1cccc(Cl)c1
inactive: all assays above

OCCCCO
inactive: all assays above

COc1ccccc1N
inactive: all assays above

O=[N+]([O-])c1cccc2ccccc12
active: [2] 20 µM
inactive: all other assays above

Oc1ccc(Cc2ccc(O)cc2)cc1
inactive: all assays above

c1ccc(-c2cccc(-c3ccccc3)c2)cc1
active: [1] 29.5 µM | [4] 11.7 µM | [7] 11 µM | [8] 20 µM | [9] 12.2 µM | [10] 20 µM
inactive: [2] | [3] | [5] | [6]

Oc1cccc(-c2ccccc2)c1
active: [3] 31.7 µM | [4] 30 µM | [7] 35.3 µM | [8] 33.7 µM | [9] 30.7 µM
inactive: [1] | [2] | [5] | [6] | [10]

CCOC(=O)CCN(SN(C)C(=O)Oc1cccc2c1OC(C)(C)C2)C(C)C
inactive: [5] | [6]
active: [1] 37.1 µM | [2] 33.3 µM | [3] 20 µM | [4] 4.31 µM | [7] 15.2 µM | [8] 26 µM | [9] 31 µM | [10] 33.5 µM

CN(C)C(=S)S
inactive: [2] | [3] | [5]
active: [1] 18 µM | [4] 3.97 µM | [6] 30.9 µM | [7] 14.6 µM | [8] 14.2 µM | [9] 27.1 µM | [10] 13 µM

C#CCOC(=O)/C=C(C)/C=C/CC(C)CCCC(C)C (stereo not drawn)
active: [4] 12.6 µM | [8] 10 µM
inactive: all other assays above

Cc1ccccc1OP(=O)(Oc1ccccc1C)Oc1ccccc1C
active: [1] 11.2 µM | [2] 20 µM | [3] 32.4 µM | [5] 11.8 µM | [7] 4.26 µM | [8] 7.75 µM | [9] 8.28 µM | [10] 11.7 µM
inactive: [4] | [6]

c1ccc2sc(SNC3CCCCC3)nc2c1
inactive: all assays above

CCOC(=O)CC(=O)CCl
active: [3] 20 µM | [7] 19 µM | [8] 20 µM
inactive: all other assays above

CC(C)(C)c1cc([N+](=O)[O-])cc(C(C)(C)C)c1O
active: [2] 11.8 µM
inactive: all other assays above

N#CCCC(Br)(C#N)CBr (stereo not drawn)
inactive: [5]
active: [1] 3.73 µM | [2] 15.6 µM | [3] 11.9 µM | [4] 17 µM | [6] 12.7 µM | [7] 0.4 µM | [8] 5.08 µM | [9] 7.68 µM | [10] 4.28 µM

O=S(=O)(C(Cl)(Cl)Cl)C(Cl)(Cl)Cl
active: [1] 2.92 µM | [2] 3.04 µM | [3] 1.41 µM | [4] 2.27 µM | [5] 1.55 µM | [6] 3.56 µM | [7] 0.0831 µM | [8] 2.3 µM | [9] 1.52 µM | [10] 1.72 µM

CC(C)(C)c1ccccc1O
inactive: all assays above

COCC(=O)N(c1c(C)cccc1C)[C@H](C)C(=O)OC
inactive: all assays above

CC(C)N(C(=O)CCl)c1ccccc1
active: [1] 3.13 µM | [2] 11 µM | [3] 4.39 µM | [4] 1.69 µM | [6] 13.3 µM | [7] 2.45 µM | [8] 6.59 µM | [9] 3.03 µM | [10] 2.98 µM
inactive: [5]

Clc1cccc(Cl)c1Cl
inactive: all assays above

O=C(O)C1(c2ccc3c(c2)OC[C@H](Cc2ccc(-c4ccccc4)cc2)[C@H]3O)CCCC1
active: [1] 7.31 µM | [2] 28 µM | [3] 20 µM | [4] 4.51 µM | [5] 5.5 µM | [6] 14.7 µM | [7] 6.62 µM | [8] 8.18 µM | [9] 7.76 µM | [10] 11.7 µM

CCOP(=S)(OCC)SCS(=O)(=O)C(C)(C)C
inactive: all assays above

OC(Cc1ccccc1Cl)(Cn1cncn1)C1(Cl)CC1 (stereo not drawn)
inactive: all assays above

Cc1ccc(OP(=O)(Oc2ccc(C)cc2C)Oc2ccc(C)cc2C)c(C)c1
active: [5] 3.88 µM | [7] 4.72 µM | [8] 5.48 µM | [9] 4.22 µM
inactive: all other assays above

Cc1cc(Cl)ccc1N
active: [7] 5.13 µM
inactive: all other assays above

CCOP(=O)(OCC)OC(=CCl)c1ccc(Cl)cc1Cl
inactive: [5] | [6]
active: [1] 36.4 µM | [2] 30.2 µM | [3] 33.8 µM | [4] 25.6 µM | [7] 37.4 µM | [8] 31 µM | [9] 30.8 µM | [10] 30.1 µM

O=c1oc2ccccc2c(O)c1C(CC(O)c1ccc(-c2ccc(Br)cc2)cc1)c1ccccc1 (stereo not drawn)
inactive: [6] | [10]
active: [1] 5.38 µM | [2] 21.8 µM | [3] 5.57 µM | [4] 0.632 µM | [5] 4.73 µM | [7] 5.25 µM | [8] 5.57 µM | [9] 5.28 µM

OC(Cc1ccccc1Cl)(Cn1[nH]cnc1=S)C1(Cl)CC1 (stereo not drawn)
inactive: [5] | [6] | [9] | [10]
active: [1] 29.5 µM | [2] 32.5 µM | [3] 36.3 µM | [4] 9.86 µM | [7] 35.2 µM | [8] 15 µM

O=C(O)COc1cc(Cl)c(Cl)cc1Cl
inactive: all assays above

CCCCOC(=O)COC(=O)c1ccccc1C(=O)OCCCC
active: [7] 20 µM
inactive: [1] | [2] | [3] | [4] | [5] | [6] | [7] | [8] | [9] | [10]
